# Measured values as given in PubChem BioAssay (NCI).
# The panel holds about 79,000 compounds, 15% with a hit somewhere; the sample as a whole holds those more often. A number with no mark means an inactive call. Activity calls are given as the source filed them. Rule as the data show it: active = growth inhibition above about 70%; inactive = the rest.
# Legend:
# [1] = NCI Yeast Anticancer Drug Screen. Data for the wt2 strain (AID 169);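 also: 0% = growth of vehicle-treated yeast cultures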; conditions: S. cerevisiae wt2 strain growth inhibition, hits give high values
# Procedure, shortened: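 Genetically defined yeast strains from a DNA-repair/cell-cycle panel were used. Compound-exposed yeast growth was measured, and the inhibition was calculated relative to vehicle treatment.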
# [2] = NCI Yeast Anticancer Drug Screen. Data for the mlh1 strain (AID 171);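 also: 0% = growth of vehicle-treated control cultures of the same strain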; conditions: S. cerevisiae mlh1 strain growth inhibition, hits give high values
# Procedure, shortened: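 Here the genetically defined yeast mutant is grown with each compound, and the extent to which its growth falls below that of vehicle-exposed cells is reported.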
# [3] = NCI Yeast Anticancer Drug Screen. Data for the sgs1 strain (AID 173);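 also: 0% = growth of vehicle-only control cultures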; conditions: S. cerevisiae sgs1 mutant, hits give high values
# Procedure, shortened: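 Relative growth inhibition, referenced to vehicle, was determined in a yeast strain with a defined alteration affecting DNA damage repair or cell cycle control after compound exposure.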
# [4] = NCI Yeast Anticancer Drug Screen. Data for the mlh1 rad18 strain (AID 175); conditions: S. cerevisiae mlh1 rad18 strain growth inhibition, hits give high values
# Procedure, shortened: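 In this whole-cell yeast screen, a strain with altered DNA damage repair is challenged with compound, and its growth is measured against matched vehicle-treated controls.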
# [5] = NCI Yeast Anticancer Drug Screen. Data for the rad18 strain (AID 177); conditions: S. cerevisiae rad18 mutant growth inhibition, hits give high values
# Procedure, shortened: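 Screen uses a yeast strain with a defined lesion in DNA damage repair; compound effect is read as loss of growth compared to untreated vehicle cultures.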
compound,measurement,setting,value
Cc1c(C)c(C)c(CSC(=N)N)c(C)c1C,growth inhibition,[1]; at 1.2 µM,-41%
same,growth inhibition,[1]; at 3.7 µM,-38%
same,growth inhibition,[1]; at 11.0 µM,-32%
same,growth inhibition,[1]; at 33.0 µM,57%
same,growth inhibition,[1]; at 100.0 µM,99% (active)
same,growth inhibition,[2]; at 1.2 µM,-35%
same,growth inhibition,[2]; at 3.7 µM,-43%
same,growth inhibition,[2]; at 11.0 µM,-17%
same,growth inhibition,[2]; at 33.0 µM,77% (active)
same,growth inhibition,[2]; at 100.0 µM,98% (active)
same,growth inhibition,[3]; at 1.2 µM,-51%
same,growth inhibition,[3]; at 3.7 µM,-34%
same,growth inhibition,[3]; at 11.0 µM,-34%
same,growth inhibition,[3]; at 33.0 µM,84% (active)
same,growth inhibition,[3]; at 100.0 µM,98% (active)
same,growth inhibition,"[4]; at 5.0 µM (retest, dose inferred, filed as 0.5)",44%
same,growth inhibition,"[4]; at 50.0 µM (retest, dose inferred, filed as 5.0)",78% (active)
same,growth inhibition,[4]; at 50.0 µM,92.3% (active)
same,growth inhibition,[5]; at 1.2 µM,-56%
same,growth inhibition,[5]; at 3.7 µM,-55%
same,growth inhibition,[5]; at 11.0 µM,-58%
same,growth inhibition,[5]; at 33.0 µM,58%
same,growth inhibition,[5]; at 100.0 µM,98% (active)
